Data as given in PubChem BioAssay.
Activity calls are given as the source filed them.

Experiments:
[1] = tested on: Human papillomavirus type 1a protein E7 (residues 44-93); assay: small molecules binding HPV E7 44-93 – biochemical, small-molecule microarray, residues 44-93, 635 nm fluorescence, primary screen (AID 1108); settings: fluorescence 635 nm, higher = more signal;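 further: E7 fragment applied at 1 µg/mL in TBST for 1 h at 4 C; score combines spot fluorescence with its signal to noise ratio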
[2] = hepatitis C replication reporter changes, two-sided – Huh7 cells, luciferase reporter, HCV replication inhibitor project, primary screen (AID 1109); settings: Huh7 HCV replicon luciferase reporter, 48 h; higher = more signal;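 further: huh7 hepatoma cells harbouring a luciferase neomycin HCV replicon reporter; luciferase luminescence as measure of HCV replicon replication; test concentration not given here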
[3] = biological target: Left-right determination factor 2 (Homo sapiens) (UniProt O00292); assay: small molecules binding LEFTY2 protein – biochemical, small-molecule microarray, 635 nm fluorescence scan, primary screen (AID 1110); settings: higher = more signal
[4] = biological target: Calmodulin-1 (Homo sapiens) (UniProt P0DP23); assay: small molecules binding calmodulin-1 with EGTA – biochemical, small-molecule microarray, Cy5-labelled CALM1, profiling panel (AID 1111); settings: Cy5-CALM1 binding fluorescence, higher = more signal;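 further: labelled calmodulin applied in Tris saline Tween buffer holding calcium plus EGTA and DTT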
[5] = biological target: Calmodulin-1 (Homo sapiens) (UniProt P0DP23); assay: small molecules binding Ca-loaded calmodulin-1 – biochemical, small-molecule microarray, Cy5-labelled CALM1, plus calcium, artefact control for SMM control-protein annotation, profiling panel (AID 1112); settings: Cy5-CALM1 binding fluorescence, higher = more signal;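 further: score merges spot fluorescence with signal to noise from triplicate slides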
[6] = probe aWnt5a binding to arrayed compounds – biochemical, biotinylated probe, 635/667 nm fluorescence, primary screen (AID 1113); settings: small-molecule microarray, higher = more signal;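 further: score merges 667 nm fluorescence intensity with signal-to-noise per printed feature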
[7] = probe aShh binding to arrayed compounds – biochemical, biotinylated probe, 635/667 nm fluorescence, primary screen (AID 1114); settings: small-molecule microarray, higher = more signal;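 further: probe is biotin-labelled aShh protein from a stem cell growth factor screen; measures binding of labelled protein to compounds printed on the slide; score merges feature fluorescence at 667 nm with signal-to-noise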
[8] = probe aNog binding to arrayed compounds – biochemical, biotinylated probe, 635/667 nm fluorescence, primary screen (AID 1115); settings: small-molecule microarray, higher = more signal;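 further: probe is biotinylated aNog protein used at 0.15 µg/mL for 1 h at 4 C; z-score combines 667 nm fluorescence of each spot with its signal to noise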
[9] = biological target: Torsin-1A-interacting protein 1 (Homo sapiens) (UniProt Q5JTV8); assay: compound microarray binding of lysate hLAP1 – cell lysate, small-molecule microarray, COS7 lysate, 635/667 nm fluorescence, primary screen (AID 1116); settings: 635 nm fluorescence, higher = more signal
[10] = biological target: Alpha-bungarotoxin (Bungarus multicinctus) (UniProt P60615); assay: compounds binding labelled alpha-BTX control protein – biochemical, small-molecule microarray, Alexa647 label, 635/667 nm fluorescence, artefact control for SMM control protein annotation, profiling panel (AID 1117); settings: alpha-BTX-A647 binding fluorescence, higher = more signal
Albumin (Bos taurus) = Albumin (Bos taurus) (UniProt P02769); assay: compounds binding labelled BSA control protein – biochemical, small-molecule microarray, Alexa647 label, 635/667 nm fluorescence, artefact control for SMM control protein annotation, profiling panel (AID 1118); settings: BSA-A647 binding, fluorescence 635 nm, higher = more signal;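 further: score merges 667 nm emission intensity and signal-to-noise per printed compound spot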
[11] = probe aXIP binding to arrayed compounds – biochemical, NeuroSMM set, 635/667 nm fluorescence, primary screen (AID 1119); settings: small-molecule microarray, higher = more signal, called active from +8 up or from −8 down;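 further: probe is the protein aXip251-270 applied at 1 µg/mL to compound-printed slides; binding of probe to printed compounds measured as 667 nm fluorescence plus signal to noise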
[12] = probe aNOTCH3 binding on compound microarray – biochemical, small-molecule microarray, 635/667 nm fluorescence, primary screen (AID 1120); settings: higher = more signal;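 further: probe is a biotin-tagged antibody raised against NOTCH3 rather than NOTCH3 protein; score merges spot fluorescence near 667 nm with spot signal to noise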
[13] = probe aNOTCH2 binding on compound microarray – biochemical, small-molecule microarray, 635/667 nm fluorescence, primary screen (AID 1121); settings: higher = more signal;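 further: score merges feature fluorescence read at 667 nm with its signal to noise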
[14] = biological target: Carbonic anhydrase 2 (Homo sapiens) (UniProt P00918); assay: compounds binding carbonic anhydrase 2 – biochemical, small-molecule microarray, Alexa647-labelled CAII, profiling panel (AID 1122); settings: CAII-A647 binding fluorescence, higher = more signal
[15] = COS7 lysate on small-molecule microarray, probe aHis, 635 nm (AID 1123); settings: COS7 cell lysate, fluorescence, higher = more signal;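 further: z-score combines 667nm fluorescence intensity with signal-to-noise per printed compound spot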
[16] = probe aLAP1 signal on lysate-treated microarray – cell lysate, small-molecule microarray, COS7 lysate, primary screen (AID 1124); settings: probe aLAP1, fluorescence, higher = more signal;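 further: lysate comes from COS7 cells expressing LAP1 and is applied at 0.3 µg/mL; score merges spot fluorescence near 667 nm with signal-to-noise over triplicate slides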
Sam68 (KHDRBS1) = assay: compounds binding KHDRBS1 protein – biochemical, small-molecule microarray, 635 nm fluorescence, primary screen (AID 1125); settings: higher = more signal;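 further: score merges 667 nm channel intensity with signal to noise over triplicate slides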
[17] = tested on: Chordin-like protein 2 (CHRDL2); assay: compounds binding chordin-like 2 – biochemical, small-molecule microarray, 635 nm fluorescence, primary screen (AID 1126); settings: fluorescence 635 nm, higher = more signal;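 further: printed compound slides probed with Chrdl2 protein at 4 µg/mL for 1 h at 4 C; score merges 667 nm emission intensity with signal to noise over three replicate slides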
[18] = biological target: Concanavalin-A (Canavalia ensiformis) (UniProt P02866); assay: compounds binding concanavalin A lectin – biochemical, small-molecule microarray, Alexa647 label, 635 nm, artefact control for SMM control protein annotation, primary screen (AID 1127); settings: ConA-A647 binding fluorescence, higher = more signal;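 further: z combines 667 nm emission intensity with signal-to-noise across three replicate slides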
Concanavalin-A (Canavalia ensiformis), sequence (P02866 whole entry, looked up): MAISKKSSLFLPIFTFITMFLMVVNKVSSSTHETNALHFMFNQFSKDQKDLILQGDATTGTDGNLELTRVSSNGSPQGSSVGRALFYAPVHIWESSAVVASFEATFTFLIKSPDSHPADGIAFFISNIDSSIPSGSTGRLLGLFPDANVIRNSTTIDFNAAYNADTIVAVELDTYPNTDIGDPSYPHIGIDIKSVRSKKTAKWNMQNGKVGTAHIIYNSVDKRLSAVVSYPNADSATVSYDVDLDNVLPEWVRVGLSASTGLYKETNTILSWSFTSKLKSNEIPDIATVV

Albumin (Bos taurus), sequence (P02769 whole entry, looked up): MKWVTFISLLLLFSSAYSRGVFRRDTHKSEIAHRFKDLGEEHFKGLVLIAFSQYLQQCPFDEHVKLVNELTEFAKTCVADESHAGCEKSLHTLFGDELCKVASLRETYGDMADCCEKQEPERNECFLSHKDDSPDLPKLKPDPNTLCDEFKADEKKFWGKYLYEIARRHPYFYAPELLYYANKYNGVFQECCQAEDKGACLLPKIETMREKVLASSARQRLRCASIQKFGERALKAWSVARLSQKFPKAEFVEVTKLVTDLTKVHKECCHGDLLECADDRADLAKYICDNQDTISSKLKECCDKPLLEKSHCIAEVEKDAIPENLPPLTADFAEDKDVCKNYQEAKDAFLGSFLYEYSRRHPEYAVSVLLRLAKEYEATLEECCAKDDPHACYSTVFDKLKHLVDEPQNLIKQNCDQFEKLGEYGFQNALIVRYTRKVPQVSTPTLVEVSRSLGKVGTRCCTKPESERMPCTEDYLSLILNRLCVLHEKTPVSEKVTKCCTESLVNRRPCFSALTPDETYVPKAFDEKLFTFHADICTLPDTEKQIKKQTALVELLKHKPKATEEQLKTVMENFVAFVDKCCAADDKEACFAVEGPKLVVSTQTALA
Left-right determination factor 2 (Homo sapiens), sequence (O00292 whole entry, looked up): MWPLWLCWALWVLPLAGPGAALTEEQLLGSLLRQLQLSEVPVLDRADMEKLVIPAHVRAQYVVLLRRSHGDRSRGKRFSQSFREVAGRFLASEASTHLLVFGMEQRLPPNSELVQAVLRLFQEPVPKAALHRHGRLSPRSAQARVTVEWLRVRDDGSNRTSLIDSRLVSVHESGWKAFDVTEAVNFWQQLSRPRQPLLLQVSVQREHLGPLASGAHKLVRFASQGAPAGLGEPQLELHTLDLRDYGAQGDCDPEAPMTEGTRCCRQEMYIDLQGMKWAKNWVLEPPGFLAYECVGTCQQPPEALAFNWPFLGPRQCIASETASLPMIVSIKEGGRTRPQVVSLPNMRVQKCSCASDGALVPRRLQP
Alpha-bungarotoxin (Bungarus multicinctus), sequence (P60615 whole entry, looked up): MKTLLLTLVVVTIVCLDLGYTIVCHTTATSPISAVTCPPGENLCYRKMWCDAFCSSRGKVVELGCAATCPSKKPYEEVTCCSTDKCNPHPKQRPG
Torsin-1A-interacting protein 1 (Homo sapiens), sequence (Q5JTV8 whole entry, looked up): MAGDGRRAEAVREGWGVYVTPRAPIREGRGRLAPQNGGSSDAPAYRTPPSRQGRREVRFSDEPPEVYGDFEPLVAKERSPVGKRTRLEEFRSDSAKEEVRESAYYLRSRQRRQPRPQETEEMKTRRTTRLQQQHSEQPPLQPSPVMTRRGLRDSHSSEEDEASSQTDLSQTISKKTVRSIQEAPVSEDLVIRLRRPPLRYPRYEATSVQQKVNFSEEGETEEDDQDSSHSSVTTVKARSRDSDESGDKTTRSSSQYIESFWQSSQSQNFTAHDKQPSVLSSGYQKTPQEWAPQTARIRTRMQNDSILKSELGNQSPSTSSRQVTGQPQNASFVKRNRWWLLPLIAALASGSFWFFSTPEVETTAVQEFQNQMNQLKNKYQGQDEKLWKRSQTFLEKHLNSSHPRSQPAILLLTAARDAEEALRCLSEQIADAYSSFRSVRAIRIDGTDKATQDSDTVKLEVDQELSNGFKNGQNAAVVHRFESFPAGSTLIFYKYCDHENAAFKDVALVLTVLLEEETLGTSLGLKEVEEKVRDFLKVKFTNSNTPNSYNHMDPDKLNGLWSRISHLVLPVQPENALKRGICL

Structure (SMILES)	composite z-score [1]	z-score [2]	composite z-score [3]	composite z-score [4]	composite z-score [5]	composite z-score [6]	composite z-score [7]	composite z-score [8]	composite z-score [9]	composite z-score [10]	composite z-score (Albumin (Bos taurus))	composite Z-score [11]	composite z-score [12]	composite z-score [13]	composite z-score [14]	composite z-score [15]	composite z-score [16]	composite z-score (Sam68 (KHDRBS1))	composite z-score [17]	composite z-score [18]
O=C1O[C@H](c2ccccc2)[C@H](c2ccccc2)N2[C@H]1[C@@H](C(=O)Nc1nc3ccccc3s1)[C@]1(C(=O)Nc3ccc(C#CC4=CCCCC4)cc31)[C@H]2c1ccc(O)cc1	1.38	-0.832	0.0561	1.18	0.366	-0.0203	0.0465	0.178	1.17	1.4	0.658	0.156 (inactive)	0.278	-0.117	0.185	2.16	-0.0648	1.3	-0.12	0.973
CCOC(=O)C[C@H]1[C@H](OC(=O)c2ccc(-c3ccccc3)cc2)[C@@H](NC(=O)Cc2ccc(OC)cc2)c2cc(OCCCO)ccc2N1C(=O)Cc1ccc(OC)cc1	0.102	-0.261	-0.0069	0.655	0.767	-0.0114	0.0952	0.0759	0.456	0.913	0.793	-0.263 (inactive)	-0.0647	-0.112	-0.0866	0.584	0.234	0.496	-0.565	-0.0542
CC(C)c1ccc(NN2C(C(O)Cc3ccccc3)C=CC3C(=O)N(c4ccccc4)C(=O)C32)cc1 (stereo not given)	1.33	0.843	0.126	2.05	0.744	-0.0819	0.23	1.53	0.98	1.06	0.999	0.221 (inactive)	0.428	0.0383	0.751	2.65	0.0643	1.31	-0.209	1.14
COc1cc(CO)cc(I)c1O[C@H]1C=C(C(=O)NCCO)C[C@@H](NCC2CCCCC2)[C@@H]1O	0.552	-1.58	0.392	-0.11	-0.197	-0.0512	0.0639	-0.319	0.164	0.394	0.0439	-0.442 (inactive)	0.107	-0.104	0.681	1.14	-0.102	0.408	0.168	0.324
C=C(COC)C(=O)CC[C@H](OC(=O)c1cccnc1)c1ccc(CO)o1	-0.132	-1.05	0.879	-0.502	-0.875	-0.167	-0.214	-0.447	0.659	-0.0505	0.0617	-0.496 (inactive)	0.0225	-0.0569	0.317	-0.22	-0.237	0.558	0.686	0.695
Cc1ccccc1C(O)C1C=CC2C(=O)N(c3ccccc3)C(=O)C2N1Nc1ccc([N+](=O)[O-])cc1 (stereo not given)	1.42	-0.598	0.174	1.05	0.656	-0.012	0.0684	1.63	2.03	0.625	0.84	1.19 (inactive)	0.116	-0.0796	0.684	2.73	1.03	1.3	-0.051	1.14
C=C(C(=O)CC[C@H](OC(=O)c1ccccc1-c1ccccc1C(=O)O)c1ccccc1OCCO)C(C)C	0.649	-1.59	0.346	-0.246	-0.4	-0.0573	0.108	0.0718	1.31	1.26	0.0198	0.292 (inactive)	-0.0035	-0.176	0.52	0.559	-0.0566	0.974	0.0958	-0.138
O=C1N[C@@H](Cc2ccccc2)C(=O)N2[C@@H]1C[C@@H](C(=O)O)[C@H]2c1ccc(O)cc1	0.436	2.57	0.572	0.58	-0.661	0.0718	0.0711	-0.0382	0.466	0.431	0.145	0.84 (inactive)	0.428	0.0712	0.757	1.33	0.341	0.754	1.1	1.01
Nc1cc(Br)ccc1C(=O)O	-0.0633	-0.518	0.285	0.955	0.885	-0.0045	-0.0626	0.0558	0.0546	1.39	0.235	2.13 (inactive)	0.0026	-0.117	0.18	-0.12	-0.0137	0.213	-0.079	0.713
CCCNC(=O)[C@@]1(Sc2ccc(C)cc2)CC(=O)N(C(C)C)[C@@H]1c1ccc(CO)cc1I	-0.593	-2.03	-1.7	1.31	0.944	-0.178	-0.0553	0.909	0.669	-0.432	-0.249	0.292 (inactive)	-0.219	-0.163	0.771	1.22	0.846	0.58	-2.46	-0.818
